SNCA viab count: counter-screen for SNCA expression inhibitors: cell viability. actives 0.12% (n = 150,000). AID 1671193. HEK-293-SNCA-luc viability, GF-AFC fluorescence, 24 h. Potency, µM (titrated, usually from 57.1 µM), without a hit: at the top dose activity change, negative = cytotoxicity, actives largely listed as cytotoxic;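 note: potency is the fitted concentration of half-maximal effect; 0% = DMSO-treated cells and -100% = medium-only wells without cells; nearly all actives have a fitted effect of over 30% in size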
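HEK-293-SNCA-luc cells (1500/well) plated 24 h, then exposed 24 h to a dilution series; GF-AFC added 30 min at 37C, fluorescence 405/540 nm; normalised to medium-only and DMSO wells, Hill fit.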
SNCA expr inh: inhibitors of alpha-synuclein (SNCA) gene expression. HEK-293 SNCA-luciferase knock-in, luminescence, 24 h. Potency, µM (doses to about 57.2 µM), for the others: top-dose activity change, negative = inhibition, hits mostly inhibitors. actives 0.17% (n = 140,000);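 note: potency is the fitted concentration of half-maximal effect; plate controls were DMSO cells for no effect and cell-free wells for full effect; nearly all actives have a fitted effect of over 45% in size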
KDM5B inh: inhibitors of human KDM5B histone demethylase. KDM5B demethylase, FDH-coupled NADH fluorescence (FDH is formaldehyde dehydrogenase). Potency, µM (series often up to 57.7 µM), most hits filed as inhibitors. actives 2.6% (n = 220,000). AID 1347165; note: potency is the fitted concentration of half-maximal effect; 0% is about no effect; nearly all actives have a fitted effect of over 70% in size
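KDM5BΔAP (200 nM final) in 50 mM HEPES pH 7.5, 0.01% Tween-20 was preincubated 10 min at RT with compound over a concentration range. Substrate mix (H3K4me3 12.5 µM, α-KG 25 µM, Fe²⁺, ascorbate, NAD⁺, FDH) was added, and NADH fluorescence change over 30 min gave dose-response curves.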
IP6K1 inh: blocks human inositol hexakisphosphate kinase 1; Q92551; activity change, % (series mostly up to about 58 µM); AID 1645851; IP6K1 kinase, ADP-Glo luminescence, 2 h; stronger effect = lower value; actives 0.81% (n = 140,000); in the data active = activity change below about -25%; note: % is set by controls: 0 for no effect and ±100 for the full control effect
Target sequence (Q92551 whole entry, looked up): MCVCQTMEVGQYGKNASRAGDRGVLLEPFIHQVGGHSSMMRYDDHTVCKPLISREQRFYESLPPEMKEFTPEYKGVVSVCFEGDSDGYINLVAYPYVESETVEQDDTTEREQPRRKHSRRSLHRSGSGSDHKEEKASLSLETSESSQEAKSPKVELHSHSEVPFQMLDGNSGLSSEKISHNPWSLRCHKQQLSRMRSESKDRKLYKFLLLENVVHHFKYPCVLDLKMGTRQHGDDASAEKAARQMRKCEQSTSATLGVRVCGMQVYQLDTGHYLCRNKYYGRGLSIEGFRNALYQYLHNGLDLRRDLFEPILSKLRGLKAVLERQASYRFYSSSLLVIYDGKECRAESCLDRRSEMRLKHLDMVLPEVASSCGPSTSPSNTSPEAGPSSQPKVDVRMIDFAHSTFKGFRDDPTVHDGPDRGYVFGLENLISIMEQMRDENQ
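ADP-Glo luminescence measures ADP made by human IP6K1 during a 2 h RT reaction with ATP/IP6 (mix at 1.3 mM/130 uM); top library doses 57.5 and 19.1 uM final.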
* hit, by the source's call; i = inactive; u = inconclusive; x = no result shown; [ ] = another dose, or the depositor's remark. A selection: hits, their analogues and other compounds. The true share with any hit is near 2.8%. Unless noted, calls come from the whole dose curve; as a rule, active = well fitted curve in the direction sought with a large enough effect; inconclusive = small, poorly fitted or top-dose-only effect, or another doubt; inactive = no such curve, though single readings can be large; an effect the other way counts as inactive or inconclusive.

SMILES	SNCA viab count	SNCA expr inh	KDM5B inh	IP6K1 inh
CN(C)c1ncc2c(n1)C(C)(C(=O)Nc1ccccc1)CCC2 (stereo unspecified)	-4.4%[87.6 µM]	-21.0%[87.6 µM]	35.5µM*	-2.7
Cc1ccc(Br)cc1S(=O)(=O)N(C)CCC#N	x	x	i	x
Cc1ccc(-n2ncc3c(N4CCCCCC4)ncnc32)cc1	-0.8%	2.24µM*	u	-3.6
O=c1[nH]c(-c2ccc(F)cc2)nc2c1CCN(S(=O)(=O)c1ccc3c(c1)CCC3)C2	5.8%	0.6%	u	28.9
COc1cccc([S+](=O)([O-])N2CCC(c3nnc4n3C(C(=O)O)CC4)CC2)c1 (stereo unspecified)	2.8%	-12.4%	79.4µM*	-4.7
Cc1cc(=O)n(CC(=O)Nc2ccc(Cl)cc2)c(N2CCc3ccccc3C2)n1	-13.7%	u	u	17.4
CN(C)C[C@@H]1CN(c2ncccn2)C[C@H]1NC(=O)Cc1ccsc1	-1.9%	-15.4%	22.4µM*	0.0
COc1cc(F)ccc1-c1cc(C(=O)NCc2cccnc2)c2c(c1)ncn2C	-1.6%[87.6 µM]	-7.9%[87.6 µM]	35.5µM*	-3.7
Cc1ccc2c(C(=O)O)cc(NC(=O)C3CCC3)cc2n1	15.0%	-13.4%	22.4µM*	-2.6
COc1cccc(CN2C(=O)CCCCC2C(=O)N2CCN(c3ccccn3)CC2)c1 (stereo unspecified)	-19.6%	-12.8%	x	-10.4
CC(C)NC(=O)c1cc(-c2ccc(S(C)(=O)=O)cc2)nc2c1cnn2C	2.0%	19.2%	79.4µM*	3.7
CC(=O)Nc1ccc(S(=O)(=O)N2C[C@@H]3C[C@H](C2)c2ccc(-c4ccc5ccccc5c4)c(=O)n2C3)cc1	5.1%	40.4%	25.1µM*	7.1
COc1ccc(Cl)cc1NC(=O)/C(C#N)=C/c1coc2ccccc2c1=O	x	x	i	x
CC(=O)c1ccc(N2CCN(c3ccc(NC(=O)c4ccc(F)cc4)cc3C(=O)O)CC2)cc1	5.2%	8.2%	i	-0.1
COc1cc(SC)ccc1C(=O)N[C@H]1C[C@H]2C(=O)Nc3ccc(-c4ccc5c(c4)OCO5)cc3C(=O)N2C1	-2.2%	-17.9%	31.6µM*	-0.7
O=C(NC[C@H]1O[C@@H](CC(=O)N2CCN(c3ccccn3)CC2)[C@H](O)[C@@H]1O)NC1CCCCC1	-6.0%	23.4%	25.1µM*	9.3
Cn1c(Cn2cccn2)nnc1C1CCCN(C(=O)c2ccoc2)C1 (stereo unspecified)	23.5%	12.6%	i	-4.8
Cc1cc2c(-c3ccccc3)nc(-c3c(C)noc3C)cc2[nH]1	-3.1%[87.6 µM]	26.9%[87.6 µM]	i	-19.5
Cc1ccc(C(=O)N2CCCN(C)c3ccccc32)cc1C	-4.8%	34.9%	i	-0.4
CC(C)OCCNc1nccc(C2(c3ccccc3Cl)CCNCC2)n1	u	-5.8%	u	-16.4
NS(=O)(=O)c1ccc(CNc2nccc(-c3cccnc3)n2)cc1	-4.7%	u	31.6µM*	-6.3
O=C(NCCNc1cccnc1)C1CCC(=O)N(Cc2ccc(Cl)cc2)C1 (stereo unspecified)	-12.1%	4.3%	11.2µM*	-13.9
Cc1sc2nc(CN3CCOCC3)nc(N(C)CC(=O)Nc3cccc(F)c3)c2c1C	x	x	i	x
CCCCNC(=O)CN1C(=O)CCn2nc(-c3cn(C)c4ccccc34)cc21	x	x	i	x
Cc1nc(CN2C[C@H](C(=O)N3CCN(c4ccccn4)CC3)C[C@@H]2c2ccc(F)cc2)cs1	-7.0%	-29.0%	28.2µM*	-2.9
SMILES	SNCA viab count	SNCA expr inh	KDM5B inh	IP6K1 inh
O=C(Nc1cccn2nc(C3CCC3)nc12)c1ccc(F)cc1	8.1%	-1.3%	i	12.9
O=C1c2cc(N3CCOCC3)nc(-c3cccc(O)c3)c2CN1CC(F)(F)F	-8.0%[87.6 µM]	-5.2%[87.6 µM]	39.8µM*	10.9
CN(Cc1cccnc1)c1ccc(-c2nc(COc3ccccc3)no2)cn1	-11.4%	30.5%	35.5µM*	15.0
N#CC1CCN(C(=O)c2cc(Br)cn3ccnc23)CC1	1.6%[87.6 µM]	-12.5%[87.6 µM]	39.8µM*	2.1
O=C(NCCn1ccn2nc(-c3ccc(F)cc3)cc2c1=O)c1ccoc1	-5.5%	109.5%	u	0.8
Cc1ccc(NC(=O)C2(CCO)CCN(c3ncccn3)C2)cc1 (stereo unspecified)	0.0%	u	28.2µM*	11.4
CC(C)Oc1ccc(C(=O)O)cc1Br	x	x	i	x
c1cc(-c2cc(-c3ccncc3)c3cncn3c2)c2[nH]ccc2c1	-1.5%[87.6 µM]	u	i	-5.7
N#Cc1ccccc1CN1CCCCCCNC(=O)[C@@H]2C[C@@H](C(=O)N3CCc4ccccc4C3)C[C@@H]21	u	u	20µM*	-4.7
O=C(CC1CC(c2ccc(F)cc2F)=NO1)N1CCOCC1 (stereo unspecified)	-10.7%	x	x	-4.9

Screening data from PubChem.
